Assay outcomes as filed in PubChem BioAssay.
SARS PLpro yeast = blocks SARS-CoV papain-like protease in a yeast assay; S. cerevisiae expressing SARS-CoV PLpro, growth rescue; 330,000 compounds, 0.19% hits; AID 485353; Potency, µM (highest dose often 32.9 µM), for the others: at the top dose activity, positive = growth rescue, actives largely listed as activators; calls by dose curve; note: 0% is about no effect; nearly all actives have a fitted effect of over 55% in size
Sm TGR inh = inhibitors of Schistosoma mansoni thioredoxin glutathione reductase | purified TGR, DTNB reduction, TNB absorbance 405 nm | Q962Y6 | 360,000 compounds, 3% hits | Potency, µM (titrated, usually from 114 µM), for the others: top-dose activity change, negative = inhibition, usual class: inhibitors; note: % is set by controls: 0 for no effect and ±100 for the full control effect; nearly all actives have a fitted effect of over 60% in size
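First, TGR (20 nM dispensed) and NADPH were mixed with compound. Second, a 15 min room-temperature incubation followed. Third, further NADPH and then DTNB were added to start the reaction. Finally, TNB absorbance was monitored kinetically.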
Pf growth 96h = P. falciparum growth inhibition at 96 hours; P. falciparum luciferase reporter growth, 96 h; 320,000 compounds, 6.9% hits; Potency, µM (highest dose often 28.7 µM), for inactives: at the highest dose activity change, negative = inhibition, actives largely listed as inhibitors; note: % is set by controls: 0 for no effect and ±100 for the full control effect
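Readout is luminescence from an integrated firefly luciferase in P. falciparum. Red cells, 2% hematocrit and 0.05% parasitemia final, were cultured with compound through two parasite generations (96 hours) at 37 C, 5% CO2.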
Pf growth 48h = inhibits P. falciparum growth in the first generation, 48 h; 310,000 compounds, 5.9% hits; P. falciparum luciferase growth in erythrocytes, 48 h; Potency, µM (series often up to 28.7 µM), inactives show top-dose activity change, negative = inhibition, hits mostly inhibitors; AID 504832; note: % is set by controls: 0 for no effect and ±100 for the full control effect
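Cell-based growth assay: transgenic P. falciparum expressing firefly luciferase, cultured in red cells within RPMI 1640 containing 0.5% w/v Albumax, 24 mM bicarbonate and gentamycin. A drop in luciferase activity indicates inhibition.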
Active calls of the source: *; ? = inconclusive; nt = no result shown; [ ] = remark or other dose. Sampled rows, rich in hits. Any-hit rate of the full collection: about 12%. Unless noted, calls come from the whole dose curve; as a rule, active = well fitted curve in the direction sought with a large enough effect; inconclusive = small, poorly fitted or top-dose-only effect, or another doubt; inactive = no such curve, though single readings can be large; an effect the other way counts as inactive or inconclusive. Potency is the fitted concentration of half-maximal effect.

SMILES	SARS PLpro yeast	Sm TGR inh	Pf growth 96h	Pf growth 48h
Cc1cccc(NC2=C(NC(=O)c3ccccc3)C(=O)c3ccccc3C2=O)c1	-41%	2.2µM*	?	0.47µM*
Cn1ccnc1C(=O)c1cccc(Br)c1	-1%	9%	13%	33%
O=C(N/C(=C/c1cccc([N+](=O)[O-])c1)C(=O)N1CCOCC1)c1ccc(Br)cc1	2%	2%	-29%	?
O=S(=O)(c1ccc2c(c1)OCCO2)N1CCC(O)(c2ccc(Cl)cc2)CC1	-14%	4%	9.3µM*	9%
COc1ccc(C2C(C(C)=O)=C(C)Nc3ncnn32)cc1 (centres undefined)	-3%	35µM*	?	0%
CC1CCN(c2ccc(NC(=O)c3cccnc3Cl)cc2)CC1	0%	12%	10µM*	21%
Cc1nnc(SCC2=C(C(=O)O)N3C(=O)C(NC(=O)Cn4nc(C(F)F)c(Cl)c4C)C3SC2)s1 (centres undefined)	-1%	13µM*	34%	-9%
Cc1ccc(NC2=NC(c3ccc(F)cc3)n3c(nc(C)cc3=O)N2)cc1 (centres undefined)	0%	0%	?	?
FC(F)Oc1ccc(NC(=S)NC2CCSc3ccccc32)cc1 (centres undefined)	-3%	?	-23%	2%
Cc1ccsc1CNC1CCCCC1	2%	0%	?	?
CC(Sc1nnnn1-c1ccccc1)C(=O)Nc1ccccc1-c1ccccc1 (centres undefined)	5%	-17%	2.9µM*	?
COC(=O)c1ccccc1NC(=O)C(C)n1nc(C)c2c(C)n(-c3ccccc3)nc2c1=O (centres undefined)	-2%	4%	9.3µM*	?
COc1cccc(CNC(=O)c2ccccc2NC(=O)C2=C(C)OCCS2)c1OC	-10%	-3%	?	?
O=C(CSc1nnc(CNc2ccc(F)cc2)n1Cc1ccccc1)NCc1ccco1	2%	?	?	?
O=C(N/N=C/c1coc2ccccc2c1=O)c1cccc([N+](=O)[O-])c1	1%	1%	5.9µM*	-3%
COc1ccc([C@H]2CC(=O)C=C(c3ccc(F)cc3OCc3ccccc3)C2)cc1OC	-6%	-12%	?	9.3µM*
COc1cc(/C=C2/NC(=O)N(Cc3ccccc3F)C2=O)cc(OC)c1O	2%	14µM*	-17%	-17%
CNC(=S)N/N=C/c1ccc(-c2ccc(C(=O)O)cc2)o1	-6%	?	264%	1%
Cc1ccc2cc(-c3noc(C4CCCCC4)n3)c(=O)[nH]c2c1	1%	-1%	9%	39%
O=C(CCN1CCc2ccccc2C1)c1ccc2c(c1)OCCO2	-36%	0.28µM*	?	13%
Cc1ccc(N(CC(=O)NCc2ccco2)C(=O)CCC(=O)Nc2nccs2)c(C)c1	-1%	-12%	18%	-24%
CCCn1c(=O)c2sccc2n2c(CCCC(=O)NC3CCC(C)CC3)nnc12 (centres undefined)	nt	12%	nt	nt
Cc1ccccc1NC(=O)Cc1nc(CSc2nnc(C3CCCCC3)n2N)cs1	3%	-10%	7.4µM*	13µM*
CCC(CC)C(=O)OCc1cc(=O)n2nc(C3CC3)sc2n1	nt	-8%	nt	nt
COc1cc(C(=O)Nc2ccc3c(c2)N(C(=O)CCN(C)C)c2ccccc2CC3)cc(OC)c1OC	0%	9%	9.3µM*	10µM*
SMILES	SARS PLpro yeast	Sm TGR inh	Pf growth 96h	Pf growth 48h
O=C1C2=C(C(=O)c3ccccc31)C1O[C@](c3ccsc3)(Cc3ccccc31)O2	?	?	39%[5.75 µM]	1.2µM*
Cc1ccc(-c2nnc3ccccc3c2C(=O)Nc2ccccc2F)cc1	nt	0%	nt	nt
CCOC(=O)c1c(C)nc(C(Cl)(Cl)Cl)nc1N	0%	nt	140%	13µM*
COc1ccc(S(=O)(=O)N2CCC(n3cnc4cc(C(F)(F)F)ccc43)CC2)cc1	-10%	-1%	-6%	5.2µM*
Cc1ccc(NC(=O)CN2C(=O)N/C(=C/c3cc(C)n(-c4cccc(C(=O)O)c4)c3C)C2=O)cc1	1%	20µM*	?	4%
COc1ccccc1-c1noc(-c2ccc(NCCc3ccccc3)c([N+](=O)[O-])c2)n1	nt	-3%	nt	nt
OCCNc1nc2ccccc2n1CCN1CCCCC1	16%	3%	-19%	-6%
COc1cc(/C=N/Nc2ccccc2)ccc1O	-2%	40µM*	10µM*	?
O=C(O)c1ccc(Cn2cnc3sc4c(c3c2=O)CCCC4)cc1	-1%	nt	2%	8%
CCC(C)NC(=O)Cn1c(=O)n(Cc2ccc(C(=O)NCCCOC)cc2)c(=O)c2ccccc21 (centres undefined)	nt	2%	nt	nt
CCCc1cnc2c(c1SCC(=O)N(C)c1ccccc1)c(=O)n(C)c(=O)n2C	nt	3%	nt	nt
CC(C(=O)Nc1cc(C(F)(F)F)ccc1N1CCOCC1)N1C(=O)C2CC=CCC2C1=O (centres undefined)	-3%	?	nt	-8%
COc1ccc(-c2cc(C(=O)N3CCN(c4ccccc4OC)CC3)c3cc(C(C)C)ccc3n2)cc1	nt	-2%	nt	nt
C=C(C)CNC(=S)NNC(=O)CCn1c2ccc(Cl)cc2c2cc(Cl)ccc21	?	-2%	45%	2.3µM*
COc1ccc(C2CC(=O)c3cnc(NC(=O)c4ccccc4OC)nc3C2)c(OC)c1 (centres undefined)	-13%	-8%	9.3µM*	?
COc1ccc(N2CCN(C(=O)/C=C/c3ccco3)CC2)cc1	1%	18µM*	15%	-15%
COCCn1c(CN2CC(C)CC(C)C2)nc2c1c(=O)n(C)c(=O)n2C (centres undefined)	-2%	0%	-13%	nt
COc1cc(C(=O)NCCSc2ccccc2)cc(OC)c1OC	0%	5%	10µM*	-9%
Cc1nnsc1C(=O)Nc1ccccc1	2%	4%	10µM*	-5%
COCCNC(=O)c1cc(S(=O)(=O)N2CCCCC2)ccc1N1CCOCC1	-1%	-18%	-3%	-18%
CCOCCCNC(=S)NNC(=O)CCn1nc(C)c(Br)c1C	-13%	0%	nt	3%
O=C(CN(c1ccccc1)S(=O)(=O)c1ccccc1)NCCSCc1ccco1	-9%	0%	?	?
Cc1ccc(C(C(=O)NC2CCCC2)N(C(=O)CNC(=O)c2cccs2)c2cccnc2)o1 (centres undefined)	-21%	4%	?	3%
COc1ccc(-n2ncc3c(NCc4cccs4)ncnc32)cc1	-4%	5%	nt	99%
Cc1ccc2c(c1)N(C(=O)CCC(=O)NC1CCC(C)CC1)CCO2 (centres undefined)	-10%	4%	58%	0%
Cc1ccc(NC(=O)N2CCCCCC2)c(C)c1	1%	-24%	19%	67%
COc1cc(/C=N/Nc2ccccc2C(F)(F)F)ccc1O	1%	40µM*	?	19%
Cc1[nH][nH]c(=O)c1C(c1ccc(-c2ccc(C(=O)O)cc2)o1)c1c(C)[nH][nH]c1=O	-2%	16µM*	-15%	?
CCC(C(=O)NCCC(C)C)n1ccc2cc(S(=O)(=O)N3CCCCC3)ccc21 (centres undefined)	0%	4%	36%	12µM*
C/C(=N\Nc1ncnc2sc(C)c(C)c12)c1ccccn1	-15%	2%	0.046µM*	0.17µM*
